This is an account of results in PubChem BioAssay.

Assay [1] can be described thus: rapamycin-like changes in RPL19A-GFP expression – cell-based, S. cerevisiae, multiplex flow cytometry, primary screen (AID 1862; in the data active = percent of DMSO control GFP below about 86%;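 also: lower values mimic rapamycin by blocking the RPL19A rise seen in DMSO cells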). To be noted: S. cerevisiae RPL19A-GFP strain, flow cytometry fluorescence, 3 h; at 10 µM; stronger effect = lower value.
Assay [2] is described as follows: TOR pathway GLN3 branch reporter MEP2-GFP changes – S. cerevisiae, multiplex flow cytometry, primary screen (AID 1867;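 active = GFP response, as percent of the DMSO control, above the screen-wide mean plus 3 SD, about 139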;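 also: median GFP channel fluorescence of barcode-gated MEP2-GFP cells measured by flow cytometry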). As to conditions: S. cerevisiae MEP2-GFP strain, 3 h, at 10 µM, stronger effect = higher value, 100% means same as DMSO wells. (In general: A flow cytometer gives signals particle by particle.)
The nature of assay [3]: TOR pathway RTG branch CIT2 reporter changes – S. cerevisiae, GFP fusion, multiplex flow cytometry, primary screen (AID 1870).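 Also: barcoded CIT2-GFP strain pooled with four other GFP strains with rapamycin as positive control; median GFP fluorescence per well over plate mean of DMSO wells so 100% = DMSO.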 As to conditions: S. cerevisiae CIT2-GFP expression, 3 h, at 10 µM, stronger effect = higher value.
Assay [4] can be described thus: TOR pathway LAP4-GFP level changes – S. cerevisiae, multiplex flow cytometry, primary screen (AID 1873;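 active = GFP signal, as percent of the solvent control, above the screen mean plus 3 SD, about 149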). As to conditions: S. cerevisiae LAP4-GFP expression, 3 h, at 10 µM, stronger effect = higher value.
Assay [5] in a line: yeast AGP1-GFP level changes, GLN3 branch – cell-based, multiplex flow cytometry, S. cerevisiae, primary screen (AID 1887;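 active = GFP signal above the screen-wide mean plus 3 SD, that is over about 124.5% of the solvent control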;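 also: AGP1-GFP fusion strain of S. cerevisiae within a five-strain barcoded multiplex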). As to conditions: 3 h, at 10 µM, stronger effect = higher value.
The nature of assay [6]: reduced mouse 2C T cell binding to pMHC/ICAM-1 vesicles – MLPCN validation set, flow cytometry, LFA-1/ICAM-1 modulator project, pilot screen (AID 2523;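 active = response below a set limit, under 55% cells CD8-positive and vesicle-bound, and CD8 cells' 90th-percentile brightness under 279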;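 as to vesicle binding response: mean PE anti-B7-1 fluorescence of CD8+ cells relative to row control; 100% = QL9-loaded vesicles with DMSO vehicle in the same plate row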). To be noted: 2C mouse CD8+ T cells, at 7 µM, stronger effect = lower value; double positive events: measured here: CD8+/vesicle+ event percentage.
Assay [7] has as its target Integrin beta-1 (Homo sapiens) + Integrin alpha-4 (Homo sapiens) (UniProt P13612+P05556). Kind of assay: alpha4beta1 integrin LIBS antibody binding reduction – U937 cells, HUTS-21 mAb, flow cytometry, validation set, VLA-4 allosteric modulator project, pilot screen (AID 2674;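 active = inhibition above 50%, about 3 SD of the validation set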;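 also: antibody binding induced by the VLA-4 ligand LDV present at three times its Kd; 0% = LDV ligand with antibody and no compound and 100% = antibody without LDV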). To be noted: HUTS-21 LIBS mAb binding, at 6.7 µM, stronger effect = higher value, binding induced by LDV ligand.

Assay [8] can be described thus: calorie-restriction mimetic ROS inhibitors, yeast – validation compound set, pilot screen (AID 2706;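 active = superoxide response below 65% of plate, a cut near 3 SD across the whole screen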;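 also: yeast exposed to compound for one week at 30 degrees C before staining; 100% = mean of all compound wells on the same plate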). To be noted: S. cerevisiae aging, superoxide DHE fluorescence; at 10 µM, stronger effect = lower value.
The target in assay [9] is Beta-adrenergic receptor kinase 1 (Homo sapiens) (UniProt P25098). Kind of assay: GRK2 binders displacing RNA aptamer, biochemical, validation, human GRK2, bead flow cytometry (AID 488806;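 active = aptamer binding inhibition above 30%, about 3 SD of noise from non-fluorescent compounds; inactive = inhibition at or below 30%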). As to conditions: bead-bound GRK2, FAM-aptamer displacement, at 10 µM, stronger effect = higher value.
Chain of Beta-adrenergic receptor kinase 1 (Homo sapiens) (P25098 whole entry, looked up): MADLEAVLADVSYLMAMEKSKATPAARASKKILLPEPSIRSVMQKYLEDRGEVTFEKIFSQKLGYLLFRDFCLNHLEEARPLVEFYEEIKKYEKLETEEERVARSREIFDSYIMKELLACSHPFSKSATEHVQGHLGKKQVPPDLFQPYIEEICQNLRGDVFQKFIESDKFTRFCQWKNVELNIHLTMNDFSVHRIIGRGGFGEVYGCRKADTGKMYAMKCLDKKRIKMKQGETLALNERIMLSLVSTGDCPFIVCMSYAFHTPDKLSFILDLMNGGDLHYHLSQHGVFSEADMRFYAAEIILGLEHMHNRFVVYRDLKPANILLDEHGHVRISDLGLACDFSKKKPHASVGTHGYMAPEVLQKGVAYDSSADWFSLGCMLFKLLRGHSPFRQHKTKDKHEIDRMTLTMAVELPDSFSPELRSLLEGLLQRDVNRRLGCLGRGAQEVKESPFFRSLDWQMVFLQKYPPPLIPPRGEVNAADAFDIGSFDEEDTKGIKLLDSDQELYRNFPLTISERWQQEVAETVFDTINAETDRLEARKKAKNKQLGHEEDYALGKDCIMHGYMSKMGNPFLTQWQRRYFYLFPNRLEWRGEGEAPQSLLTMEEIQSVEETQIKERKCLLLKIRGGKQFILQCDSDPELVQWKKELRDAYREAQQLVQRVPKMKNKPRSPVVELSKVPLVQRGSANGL
Assay [10] deals with Beta-2 adrenergic receptor (Homo sapiens) (UniProt P07550). Description: agonist-induced loss of surface beta2AR – cell-based, FAP fluorogen, flow cytometry, validation set, pilot screen (AID 504459;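 active = percent response above 42, roughly 3 SD of non-fluorescent test compounds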;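 also: agonist-driven loss of surface beta2AR via internalization measured by FAP dye flow cytometry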). As to conditions: Am2.2-beta2AR cells, at 10 µM, stronger effect = higher value.
Chain of Beta-2 adrenergic receptor (Homo sapiens) (P07550 whole entry, looked up): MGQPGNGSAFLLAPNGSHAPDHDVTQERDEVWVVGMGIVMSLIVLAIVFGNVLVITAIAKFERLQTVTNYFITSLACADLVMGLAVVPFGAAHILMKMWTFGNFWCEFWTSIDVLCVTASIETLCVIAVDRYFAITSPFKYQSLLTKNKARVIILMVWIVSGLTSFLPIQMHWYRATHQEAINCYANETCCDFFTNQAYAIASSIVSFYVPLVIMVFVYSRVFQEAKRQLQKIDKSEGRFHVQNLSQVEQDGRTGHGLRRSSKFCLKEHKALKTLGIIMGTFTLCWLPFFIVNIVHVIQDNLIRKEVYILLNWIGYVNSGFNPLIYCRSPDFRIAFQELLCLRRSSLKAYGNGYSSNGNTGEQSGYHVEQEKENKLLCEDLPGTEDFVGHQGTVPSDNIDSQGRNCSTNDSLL
The nature of assay [11]: cytosolic pH regulators acting via V-ATPase – S. cerevisiae, pHLuorin, HTS validation (AID 504600; in the data active = response above about 15%;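 also: plate controls were DMSO for no effect and reference compound for full effect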). To be noted: V-ATPase proton transport, at 10 µM, stronger effect = higher value.
For assay [12], the system named is anti-desmoglein-3 scFv antibody binding to human DSG3. Description: blockers of pathogenic pemphigus antibody–desmoglein-3 binding – biochemical, validation compound set, bead-based, flow cytometry, pilot screen (AID 588368;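 active = binding below the plate cutoff, the plate median minus 3 SD, with a reading above zero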;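 also: signal is the median channel fluorescence of bead-bound GFP antibody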). To be noted: Protein G beads, DSG3-Fc, scFv-GFP binding, at 10 µM, stronger effect = lower value.
Assay [13] is described as follows: Nile Red efflux blockade in pump-expressing yeast – validation compound set, multiplex, phenotypic, pilot screen (AID 588506;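 active = efflux inhibition above 0.42, the validation set average plus 4 SD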;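 also: Nile Red retained in cells so higher fluorescence means more efflux inhibition; 0 = negative control wells and 1 = enniatin B 25 µM full block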). To be noted: S. cerevisiae pump-expressing triplex, Nile Red efflux flow cytometry; at 10 µM; stronger effect = higher value; the pumps come from Candida albicans.
Assay [14] deals with ATP-binding cassette sub-family B member 6 (Homo sapiens) (UniProt Q9NP58). Kind of assay: blockers of ABCB6-driven porphyrin uptake – K562-ABCB6 cells, flow cytometry, validation set, pilot screen (AID 588550;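 active = inhibition above the screen-wide mean plus 3 SD, about 51%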;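 also: 0% = DMSO wells and 100% = benzethonium chloride 70 µM positive control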). As to conditions: K562-ABCB6 porphyrin accumulation, 1 h, at 10 µM, stronger effect = higher value.
Chain of ATP-binding cassette sub-family B member 6 (Homo sapiens) (Q9NP58 whole entry, looked up): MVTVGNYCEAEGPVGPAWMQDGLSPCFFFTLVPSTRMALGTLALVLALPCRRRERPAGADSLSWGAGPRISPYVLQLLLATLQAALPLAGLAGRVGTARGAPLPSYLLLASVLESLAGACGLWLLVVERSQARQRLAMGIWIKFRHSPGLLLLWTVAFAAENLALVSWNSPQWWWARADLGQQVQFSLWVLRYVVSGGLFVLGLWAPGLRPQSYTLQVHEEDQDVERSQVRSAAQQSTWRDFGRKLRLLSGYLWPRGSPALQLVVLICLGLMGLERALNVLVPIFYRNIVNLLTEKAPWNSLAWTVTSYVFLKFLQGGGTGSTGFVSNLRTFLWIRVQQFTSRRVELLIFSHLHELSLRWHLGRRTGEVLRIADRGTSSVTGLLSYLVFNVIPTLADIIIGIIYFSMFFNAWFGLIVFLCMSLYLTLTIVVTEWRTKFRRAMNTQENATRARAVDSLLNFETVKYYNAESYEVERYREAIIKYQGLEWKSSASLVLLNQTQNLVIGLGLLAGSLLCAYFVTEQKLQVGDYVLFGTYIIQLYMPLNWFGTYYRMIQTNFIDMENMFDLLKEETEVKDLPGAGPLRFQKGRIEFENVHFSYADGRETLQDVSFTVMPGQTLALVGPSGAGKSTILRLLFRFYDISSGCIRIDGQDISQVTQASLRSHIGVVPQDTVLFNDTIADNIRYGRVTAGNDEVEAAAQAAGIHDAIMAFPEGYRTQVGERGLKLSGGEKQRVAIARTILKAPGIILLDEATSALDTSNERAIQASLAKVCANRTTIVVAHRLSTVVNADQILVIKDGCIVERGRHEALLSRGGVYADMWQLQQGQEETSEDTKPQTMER
Assay [15] can be described thus: AML differentiation inducers, ER-HoxA9 marrow cells – cell-based, GFP/MAC1 double positive, flow cytometry, validation set, primary screen (AID 588685;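 active = differentiation response of at least 50%, scaled between solvent and reference control, from cells with both markers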;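 also: compound exposure lasts four days before antibody staining and flow analysis; 0% = DMSO wells and 100% = 5 µM fulvestrant positive control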). To be noted: stronger effect = higher value, normalized: vehicle 0, fulvestrant 100.
Assay [16] addresses AP-2 complex subunit beta (Homo sapiens) (UniProt P63010). Kind of assay: beta-arrestin/AP2 interaction blockers – biochemical, validation set, GST-AP2 beads, flow cytometry, pilot screen (AID 504541;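 active = inhibition above 54%, about 3 SD of non-fluorescent compounds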;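 also: AP2 carries R879A mutation and is captured from E. coli lysate; bead-bound FITC arrestin peptide fluorescence measuring arrestin peptide binding to AP2; 0% = DMSO wells and 100% = excess unlabeled arrestin peptide control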). To be noted: FITC arrestin peptide, at 10 µM, stronger effect = higher value, AP2 beta2 appendage fragment, R879A mutant.

Inconclusive results are not listed. Active and inactive are the calls of the source.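 The calls were made as follows, unless noted: active = percent response above a set limit, the screen-wide mean plus 3 SD (cut at about 130% in these data); inactive = the rest.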

Chain of Integrin beta-1 (Homo sapiens) + Integrin alpha-4 (Homo sapiens) (P05556 whole entry, looked up): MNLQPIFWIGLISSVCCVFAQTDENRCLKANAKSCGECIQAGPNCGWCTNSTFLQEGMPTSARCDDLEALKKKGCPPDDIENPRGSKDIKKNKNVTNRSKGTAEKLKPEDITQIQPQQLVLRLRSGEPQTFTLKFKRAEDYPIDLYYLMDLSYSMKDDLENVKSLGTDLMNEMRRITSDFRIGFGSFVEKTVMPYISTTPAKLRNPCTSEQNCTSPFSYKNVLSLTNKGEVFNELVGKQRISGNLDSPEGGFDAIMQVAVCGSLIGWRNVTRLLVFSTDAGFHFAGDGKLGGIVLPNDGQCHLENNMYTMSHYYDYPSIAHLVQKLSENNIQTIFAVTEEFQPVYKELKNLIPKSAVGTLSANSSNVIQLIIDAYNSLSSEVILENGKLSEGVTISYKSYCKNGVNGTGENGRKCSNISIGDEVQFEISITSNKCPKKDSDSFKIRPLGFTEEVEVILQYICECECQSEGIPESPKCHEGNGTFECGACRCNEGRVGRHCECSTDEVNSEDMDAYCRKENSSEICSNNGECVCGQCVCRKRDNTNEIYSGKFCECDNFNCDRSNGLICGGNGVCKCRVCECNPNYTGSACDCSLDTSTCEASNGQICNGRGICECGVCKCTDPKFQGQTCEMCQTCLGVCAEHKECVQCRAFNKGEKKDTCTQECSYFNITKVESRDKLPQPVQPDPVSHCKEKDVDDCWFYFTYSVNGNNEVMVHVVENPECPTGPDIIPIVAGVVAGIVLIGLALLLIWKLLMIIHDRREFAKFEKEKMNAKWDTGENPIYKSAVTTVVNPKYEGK
Chain of Integrin beta-1 (Homo sapiens) + Integrin alpha-4 (Homo sapiens) (P13612 whole entry, looked up): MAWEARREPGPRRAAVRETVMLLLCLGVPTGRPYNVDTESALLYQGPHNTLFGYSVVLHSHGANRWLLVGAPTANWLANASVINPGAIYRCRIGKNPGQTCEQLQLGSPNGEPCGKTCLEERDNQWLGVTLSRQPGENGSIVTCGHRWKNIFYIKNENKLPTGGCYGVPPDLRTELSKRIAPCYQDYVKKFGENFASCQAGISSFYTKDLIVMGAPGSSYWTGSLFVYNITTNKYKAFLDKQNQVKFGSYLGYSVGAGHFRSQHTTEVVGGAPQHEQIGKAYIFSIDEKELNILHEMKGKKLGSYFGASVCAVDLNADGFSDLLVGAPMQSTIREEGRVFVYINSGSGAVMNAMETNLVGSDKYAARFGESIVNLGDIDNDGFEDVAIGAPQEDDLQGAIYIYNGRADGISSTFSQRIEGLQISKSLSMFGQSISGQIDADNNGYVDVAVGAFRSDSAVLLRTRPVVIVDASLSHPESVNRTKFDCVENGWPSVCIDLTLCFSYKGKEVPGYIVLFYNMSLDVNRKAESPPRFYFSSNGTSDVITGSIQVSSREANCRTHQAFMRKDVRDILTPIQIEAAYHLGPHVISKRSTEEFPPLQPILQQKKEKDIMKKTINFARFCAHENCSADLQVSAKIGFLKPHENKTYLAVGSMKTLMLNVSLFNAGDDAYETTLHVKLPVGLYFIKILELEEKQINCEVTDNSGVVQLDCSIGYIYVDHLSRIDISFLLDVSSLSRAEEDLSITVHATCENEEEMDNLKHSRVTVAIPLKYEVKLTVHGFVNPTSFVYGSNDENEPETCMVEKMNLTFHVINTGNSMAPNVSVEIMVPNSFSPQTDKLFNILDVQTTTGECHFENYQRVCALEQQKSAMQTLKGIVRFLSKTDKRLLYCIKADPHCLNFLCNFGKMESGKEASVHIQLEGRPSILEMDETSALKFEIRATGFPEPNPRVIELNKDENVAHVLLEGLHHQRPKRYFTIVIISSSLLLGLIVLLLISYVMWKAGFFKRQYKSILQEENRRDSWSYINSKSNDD
Chain of AP-2 complex subunit beta (Homo sapiens) (P63010 whole entry, looked up, the tested form may be a part, one chain of several): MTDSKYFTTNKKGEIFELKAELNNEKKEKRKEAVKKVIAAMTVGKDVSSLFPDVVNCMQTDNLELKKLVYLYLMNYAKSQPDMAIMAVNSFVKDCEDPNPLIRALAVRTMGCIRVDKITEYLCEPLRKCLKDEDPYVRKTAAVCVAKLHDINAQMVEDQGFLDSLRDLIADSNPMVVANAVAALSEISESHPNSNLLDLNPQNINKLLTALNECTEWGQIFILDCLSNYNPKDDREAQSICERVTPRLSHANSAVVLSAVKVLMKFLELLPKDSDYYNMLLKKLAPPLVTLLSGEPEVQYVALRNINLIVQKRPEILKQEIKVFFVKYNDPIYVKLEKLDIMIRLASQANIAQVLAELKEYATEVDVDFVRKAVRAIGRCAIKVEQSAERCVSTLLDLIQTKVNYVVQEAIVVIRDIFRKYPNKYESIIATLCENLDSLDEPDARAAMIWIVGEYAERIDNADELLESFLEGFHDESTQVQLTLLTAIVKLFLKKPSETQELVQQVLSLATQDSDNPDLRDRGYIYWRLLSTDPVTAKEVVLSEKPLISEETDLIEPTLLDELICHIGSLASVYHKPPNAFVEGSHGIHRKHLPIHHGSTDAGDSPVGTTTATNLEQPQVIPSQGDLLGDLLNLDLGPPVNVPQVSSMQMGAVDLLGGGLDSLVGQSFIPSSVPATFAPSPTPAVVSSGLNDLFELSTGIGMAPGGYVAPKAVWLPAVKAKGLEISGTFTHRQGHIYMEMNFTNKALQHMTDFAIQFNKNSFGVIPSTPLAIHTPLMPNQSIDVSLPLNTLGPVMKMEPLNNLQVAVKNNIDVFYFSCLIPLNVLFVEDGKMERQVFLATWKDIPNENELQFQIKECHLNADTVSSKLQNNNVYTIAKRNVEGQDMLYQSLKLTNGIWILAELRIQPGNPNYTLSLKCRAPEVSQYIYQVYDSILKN

A word on the inhibition: it is the change of the read-out against control, counted positive when it falls. As to `Nc1nc2ccc(OC(F)(F)F)cc2s1`, the percent of DMSO control GFP in assay [1] was 100% (inactive). For the same compound, the GFP response vs DMSO in [2] was 99.9% (inactive); in assay [4] it was 102% (inactive). The percent response of DMSO control in [3] was 99.3% (inactive). Further, in [5], the GFP response, % of DMSO was 95.1% (inactive). The compound also showed a double positive events in assay [6] of 57.4%. Further, the vesicle binding response in assay [6] is 21.6% (inactive). Further, the inhibition in assay [7] is -0.31% (inactive); in [14], 3% (inactive). Besides, the superoxide response (% of plate) in assay [8] is 94.9% (inactive). Further, in [9], the aptamer binding inhibition is 4% (inactive). The response is 9.24% (inactive) in assay [10] and 1.08% (inactive) in [11]. In addition, the binding (% of control) in [12] was 97.2% (inactive). Besides, the efflux inhibition (fraction of control) in assay [13] was -0.41 (inactive). The differentiation response in assay [15] was 2.69% (inactive).

Consider `CC1COc2c(N3CCN(C)CC3)c(F)cc3c(=O)c(C(=O)O)cn1c23` (stereo not given), for which the percent of DMSO control GFP in assay [1] was 92.2% (inactive). Besides, the GFP response vs DMSO was 120% (inactive) in assay [2] and 77.6% (inactive) in [4]. For the same compound, the percent response of DMSO control in [3] was 103% (inactive). Moreover, in assay [5], the GFP response, % of DMSO was 90.8% (inactive). The compound also showed a double positive events in assay [6] of 64.3%. For the same compound, the vesicle binding response in [6] is 109% (inactive). The inhibition in assay [7] was 11.3% (inactive); in [16], 2.93% (inactive); in [14], 7% (inactive). In assay [8], the superoxide response (% of plate) was 112% (inactive). Moreover, in assay [9], the aptamer binding inhibition was 2% (inactive). In addition, the response in assay [10] was -5.81% (inactive); in assay [11], -5.31% (inactive). The binding (% of control) in [12] was 95.4% (inactive). In assay [15], the differentiation response is -5.73% (inactive).

As for `COc1ccc(C(=O)/C=C/c2ccc(OC(=O)c3cc(OC)c(OC)c(OC)c3)cc2)cc1`, the percent of DMSO control GFP in assay [1] was 100% (inactive). Moreover, the GFP response vs DMSO is 102% (inactive) in assay [2] and 114% (inactive) in [4]. The percent response of DMSO control in assay [3] was 87.3% (inactive). Further, the GFP response, % of DMSO in assay [5] is 105% (inactive). The compound further yielded a double positive events in [6] of 60.7%. The vesicle binding response in assay [6] was 179% (inactive). The inhibition in assay [7] is -7.93% (inactive); in [14] it was 0% (inactive). For the same compound, the superoxide response (% of plate) in assay [8] was 96.7% (inactive). The aptamer binding inhibition in [9] was -2% (inactive). Further, the results for the response in assay [10] and in assay [11] were -6.42% (inactive) and -3.29% (inactive), respectively. Also, in [12], the binding (% of control) is 97.4% (inactive). In assay [13], the efflux inhibition (fraction of control) is 0.42 (inactive). Moreover, the differentiation response in assay [15] was 20.6% (inactive).

Consider `Cn1cc(CN2CCCC(CO)(Cc3cccc(Cl)c3)C2)cn1` (stereo not given), for which the percent of DMSO control GFP in assay [1] was 98% (inactive). Also, the GFP response vs DMSO was 102% (inactive) in assay [2] and 97.2% (inactive) in assay [4]. For the same compound, the percent response of DMSO control in assay [3] is 98.2% (inactive). In addition, the GFP response, % of DMSO in assay [5] is 99.5% (inactive). Besides, the double positive events in assay [6] amounted to 59.5%. In addition, the vesicle binding response in [6] was 57.6% (inactive). Also, the inhibition in [7] was 9.71% (inactive); in assay [14] it was 2% (inactive). Further, the superoxide response (% of plate) in [8] is 92.7% (inactive). Further, the aptamer binding inhibition in assay [9] is 0% (inactive). For the same compound, the response was 30.5% (inactive) in assay [10] and -0.03% (inactive) in assay [11]. Besides, the binding (% of control) in assay [12] is 102% (inactive). Moreover, the efflux inhibition (fraction of control) in [13] is -0.66 (inactive). The differentiation response in assay [15] was -1.88% (inactive).

As to `Nc1nnc(-c2cccc(Cl)c2Cl)c(N)n1`, the percent of DMSO control GFP in assay [1] was 101% (inactive). For the same compound, the GFP response vs DMSO in assay [2] is 108% (inactive); in assay [4], 100% (inactive). Also, the percent response of DMSO control in [3] is 103% (inactive). For the same compound, the GFP response, % of DMSO in assay [5] is 103% (inactive). The double positive events in [6] amounted to 49.8%. Further, the vesicle binding response in assay [6] was 120% (inactive). For the same compound, the inhibition in assay [7] was 9.63% (inactive); in [16], -13.2% (inactive); in [14], 4% (inactive). In addition, in assay [8], the superoxide response (% of plate) was 110% (inactive). Also, the aptamer binding inhibition in [9] was 2% (inactive). Besides, the response is 6.9% (inactive) in assay [10] and -3.91% (inactive) in [11]. The binding (% of control) in assay [12] is 94.9% (inactive). For the same compound, the differentiation response in assay [15] is -8.96% (inactive).
